What follows are sequences tested against ZFHX4 (assay: pooled miR-30 sensor sort-seq; sequence = guide strand). Conditions: shRNA.

Row | Sequence | sensor-assay potency score (higher = more potent)
1 | TTTATTTCTCTGTCGTTCCTTA | 0.274
2 | TTGCTTGTTCGAATGTACCGTT | 0.0955
3 | TTGAAGTTCAGCTTCACTCAGT | 0.0714
4 | ATCGCTAACACAACCATCGAAT | -0.685
5 | TTCTTCTGTACCTTCTGCCTGT | 0.382
6 | TTGCTCTCTGACATCTTGCTAG | -0.546
7 | TTTGTTACCAATACTATCGGTG | -0.044
8 | TAGAGCTACTATCACTTCCTAC | -0.103
9 | TAACATTTCACATTCTTGCATG | -0.369
10 | TTTGTCATCGCAGACCTCCGTG | -0.26
11 | TTGATCTTGCAGTGTGTCGGGG | 0.234
12 | TTTGTTGCTGAGGACGTCCTGA | -0.337

Each sequence was assayed against ZFP62 in the same assay as above. Conditions: shRNA.

Row | Sequence | sensor-assay potency score (higher = more potent)
13 | TTATATTTGAAGGATTTCCCAC | -0.915
14 | TTTCTCTCTAGTGTGGACCCTT | -0.0465
15 | TTTTCTGCTGTAGACTAGGGTA | -0.796

Reference: the OligoGym collection
